This is a sample that favours compounds with a hit; in the whole collection about 1.6% have one here.
KCNQ2 inh – blocks the rat KCNQ2 potassium channel; O88943; CHO-K1 KCNQ2, FluxOR thallium flux, 20 min; hits give low values; B-score at 10 µM; 310,000 compounds, 1.1% hits; AID 2156;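 active means fluorescence ratio B-score at most minus 3 library SDs, with starting brightness B-score within 2 library SDs, cut at about -5.5 in these data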
KCNQ2 pot – enhances the rat KCNQ2 potassium channel. O88943. CHO-K1 KCNQ2, FluxOR thallium flux fluorescence; hits give high values. B-score at 10 µM. 310,000 compounds, 0.54% hits. AID 2239;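 active means fluorescence ratio B-score at least 3 SD of library B-scores, with initial fluorescence B-score within 3 of them, cut at about 5.3 in these data; same plate scores as AID 2156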;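 further: B-score of peak minus minimum over baseline fluorescence ratio after K+ and Tl+ stimulus; positive B-score means potentiation of KCNQ2 with more thallium influx and brighter signal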
Kir21 conf inh – confirmation of mouse Kir2.1 potassium channel inhibitors. 2,300 compounds, 41% hits. Tl flux remaining, % of negative control (hits give low values), % at 10 µM. Kir2.1-expressing cells, FluxOR thallium flux fluorescence; hits give low values. shares compounds with KCNQ2 pot;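 active means Primary-screen hit whose thallium flux fell at least 3 control SD below untreated wells in both duplicates, with normal baseline fluorescence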;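 further: 0% = blank wells without stimulus and 100% = stimulated no-compound controls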
HEK293 ctr – counter-screen for Kir2.1 inhibitors: effect in parental HEK293 cells; shares compounds with KCNQ2 pot; FluxOR signal as % of negative control (100 = no effect), % at 10 µM; 2,300 compounds, 19% hits; FluxOR thallium flux fluorescence; 0% = unstimulated blank wells;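 active means dye signal at least 3 control SD above or below untreated wells in both duplicates, raw fluorescence within 3, either direction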;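 further: percent is based on the flux ratio of peak minus minimum fluorescence over baseline F0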
CHO-K1 ctr – alters thallium flux in parental CHO-K1 cells, KCNQ2 counter-screen | shares compounds with KCNQ2 pot | FluxOR thallium flux fluorescence; zero = vehicle mean+3SD, 100% = vehicle-minus-blank window | activity increase over 3SD of controls, % at 10 µM | 1,200 compounds, 43% hits | AID 2282;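 active means signal rise of at least 3 SD above the untreated control mean, in both duplicate wells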;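 further: counter screen of KCNQ2 potentiator hits so any rise reflects channel-independent effects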
KCNQ1 sel pot – selectivity of KCNQ2 potentiators: effect on human KCNQ1; shares compounds with KCNQ2 pot; CHO KCNQ1 stable, FluxOR thallium flux fluorescence; beyond 3SD, as % of vehicle-control signal; activation over 3SD threshold, % at 10 µM; 1,200 compounds, 28% hits; AID 2283;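 active means fluorescence ratio rise of at least 3 SD of vehicle wells above their mean, in both replicate wells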;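 further: 0% = vehicle mean plus 3 SD and 100% = vehicle minus unstimulated blank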
KCNQ2 pot conf – confirmation of rat KCNQ2 potassium channel potentiators | 1,200 compounds, 68% hits | AID 2287 | shares compounds with KCNQ2 pot | CHO-KCNQ2 cells, FluxOR thallium flux fluorescence | potentiation, less the hit threshold, % at 10 µM;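 active means fluorescence ratio rising 3 SD or more over the vehicle control mean in both replicates, plus primary screen hit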;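 further: peak minus minimum thallium fluorescence divided by baseline after K/Tl stimulus; 0% = vehicle mean plus 3 SD and 100% = vehicle minus unstimulated blank difference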
Kir21 spec – mouse Kir2.1 off-target activity of KCNQ2 potentiators. shares compounds with KCNQ2 pot. HEK293 Kir2.1, FluxOR thallium flux fluorescence. activity over 3SD threshold, % at 10 µM. 1,200 compounds, 2% hits;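 active means fluorescence ratio rise of at least 3 SD above the vehicle-control mean, seen in both replicates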;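 further: 0% = vehicle mean plus 3 SD and 100% = vehicle minus no-stimulus blank window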
KCNQ2 W236L pot – KCNQ2 potentiators acting on retigabine-insensitive rat KCNQ2 W236L mutant. shares compounds with KCNQ2 pot. CHO KCNQ2-W236L, automated patch clamp current. 940 compounds, 10% hits. current increase over 3SD of negative controls (%), hits give high values, % at 25 µM;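 active means current increase at least 3 SD of the untreated controls above them in both duplicate recordings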
Target sequence (O88943 whole entry W236L, looked up): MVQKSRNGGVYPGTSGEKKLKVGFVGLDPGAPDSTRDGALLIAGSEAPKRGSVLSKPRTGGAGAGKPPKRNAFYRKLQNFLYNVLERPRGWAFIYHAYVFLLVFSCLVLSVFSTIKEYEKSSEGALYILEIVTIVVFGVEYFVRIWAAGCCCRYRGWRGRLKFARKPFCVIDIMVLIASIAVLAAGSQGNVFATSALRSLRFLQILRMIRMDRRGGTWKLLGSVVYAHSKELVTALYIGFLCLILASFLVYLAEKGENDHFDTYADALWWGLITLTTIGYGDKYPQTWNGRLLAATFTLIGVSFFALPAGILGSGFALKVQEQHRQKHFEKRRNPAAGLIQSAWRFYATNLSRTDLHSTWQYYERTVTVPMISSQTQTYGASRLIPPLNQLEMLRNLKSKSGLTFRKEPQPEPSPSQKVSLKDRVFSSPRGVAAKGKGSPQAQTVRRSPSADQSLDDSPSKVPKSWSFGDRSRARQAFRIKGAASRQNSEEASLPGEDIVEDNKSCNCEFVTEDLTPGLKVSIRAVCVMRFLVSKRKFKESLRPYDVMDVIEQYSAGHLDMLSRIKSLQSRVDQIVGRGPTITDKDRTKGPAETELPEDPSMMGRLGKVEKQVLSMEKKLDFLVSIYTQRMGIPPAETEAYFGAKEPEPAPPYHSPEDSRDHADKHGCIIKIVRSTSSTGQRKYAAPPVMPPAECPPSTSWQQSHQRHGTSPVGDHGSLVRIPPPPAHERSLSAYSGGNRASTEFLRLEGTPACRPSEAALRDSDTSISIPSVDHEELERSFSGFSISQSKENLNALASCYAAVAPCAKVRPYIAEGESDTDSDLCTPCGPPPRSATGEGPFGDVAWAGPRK
Active calls of the source: *.

For COc1ccccc1NC(=O)c1ccc(COc2ccccc2OC)o1 the results were KCNQ2 inh inactive.
Screening O=C(NC1CCN(C(=S)Nc2ccccc2)CC1)C1CCCCC1 returned KCNQ2 inh inactive and KCNQ2 pot 0.39.
Screening Cc1cccc(Nc2nc(N3CCOCC3)nc(N3CCOCC3)n2)c1 returned KCNQ2 inh inactive and KCNQ2 pot 0.48.
`O=C(NCc1ccc(Cl)cc1)c1ccccc1Oc1ccccc1` gave KCNQ2 inh inactive, KCNQ2 pot 8.8*, Kir21 conf inh inactive, HEK293 ctr inactive, CHO-K1 ctr 110*, KCNQ1 sel pot -12, KCNQ2 pot conf 12*, Kir21 spec -49 and KCNQ2 W236L pot inactive.
`COc1ccc(CCC(C)NCCc2ccc(Cl)cc2Cl)cc1` (stereo not given) gave KCNQ2 inh inactive, Kir21 conf inh 16%* and HEK293 ctr inactive.
`N#Cc1nc(Cc2cccc3ccccc23)oc1NCCCN1CCOCC1` gave KCNQ2 inh inactive, Kir21 conf inh 52%* and HEK293 ctr inactive.
COc1ccccc1C1CCN(Cc2ccc(Cl)c(Cl)c2)CC1 was read as KCNQ2 inh inactive.
C/C(=N\OCc1nc2ccccc2c(=O)n1/N=C/c1cc([N+](=O)[O-])ccc1O)c1ccccc1 was read as KCNQ2 inh inactive and KCNQ2 pot 2.1.
`COc1cccc(-c2cc3nc(-c4ccccc4)cc(N4CCCC(O)C4)n3n2)c1` (stereo not given) gave KCNQ2 inh inactive.
COc1ccc2c(c1)CC(N1CCN(C)CC1)c1cc(OC)ccc1S2 (stereo not given) was read as KCNQ2 inh inactive.
For CC(=O)c1ccc(N2CCN(C(=O)Nc3cccc(F)c3)CC2)cc1 the results were KCNQ2 inh inactive.
NC(=S)c1cc2cc(Cl)ccc2oc1=O was read as KCNQ2 inh inactive and KCNQ2 pot 0.04.
Screening COc1ccccc1C1(CC(=O)O)CCOC(C(C)C)C1 (stereo not given) returned KCNQ2 inh inactive.
COCCNC(=O)C(c1ccc(C)cc1)N(Cc1ccco1)C(=O)CCC(=O)Nc1ccccn1 (stereo not given) was read as KCNQ2 inh inactive and KCNQ2 pot 0.04.
CCCN1CC(=O)N2Cc3[nH]c4ccccc4c3C[C@H]2C1=O was read as KCNQ2 inh inactive.
For COc1ccc(Nc2ncnc3c2c(C)c(C)n3CCCN(C)C)cc1 the results were KCNQ2 inh inactive and KCNQ2 pot 1.4.
O=C(NC(=S)N1CCN(c2nc(-c3ccccc3)cs2)CC1)c1cncc(Br)c1 was read as KCNQ2 inh inactive, KCNQ2 pot 17*, Kir21 conf inh inactive, HEK293 ctr 247%*, CHO-K1 ctr -11, KCNQ1 sel pot -14, KCNQ2 pot conf 18*, Kir21 spec -26 and KCNQ2 W236L pot inactive.
`CC1CCCCN1C(=O)CSc1nnc(-c2cccnc2)o1` (stereo not given) gave KCNQ2 inh inactive and KCNQ2 pot 0.31.
`Cc1ccc(S(=O)(=O)NCCC(=O)NC2CC2)cc1` gave KCNQ2 inh inactive.
Cc1cnc(NC(=O)c2cccs2)s1 was read as KCNQ2 inh inactive and KCNQ2 pot 0.05.
For COc1ccc(C)cc1NC(=O)C(Sc1nnc2ccccn12)c1ccccc1 (stereo not given) the results were KCNQ2 inh inactive.
`Cc1ccc(Cn2c(=N)n(CC(O)COc3ccccc3)c3ccccc32)cc1` (stereo not given) gave KCNQ2 inh inactive, Kir21 conf inh 32%* and HEK293 ctr inactive.
For N#Cc1c(NCCN)nc(-c2ccccc2)c2c1CCCC2 the results were KCNQ2 inh inactive, Kir21 conf inh 46%* and HEK293 ctr inactive.
Screening COc1cc(NC(=O)c2ccccc2)c(OC)cc1Cl returned KCNQ2 inh inactive.
`Cc1cccc(-n2c(=S)[nH]c3sc4c(c3c2=O)CCc2ccccc2-4)c1` gave KCNQ2 inh inactive, KCNQ2 pot 5.6*, Kir21 conf inh inactive, HEK293 ctr 196%*, CHO-K1 ctr -11, KCNQ1 sel pot -26, KCNQ2 pot conf -10, Kir21 spec -25 and KCNQ2 W236L pot inactive.
`O=C1C=CC(=O)N1Cc1ccccc1` gave KCNQ2 inh inactive.
For C1CCC(C(CC2CCCCN2)C2CCCCC2)CC1 (stereo not given) the results were KCNQ2 inh inactive, Kir21 conf inh 28%* and HEK293 ctr 72%*.
CCN(CC)S(=O)(=O)c1cc(NC(=O)COc2ccc(C#N)cc2OC)ccc1C was read as KCNQ2 inh inactive.
For O=C(CCS(=O)(=O)c1cccc2nonc12)NC1CCCCCC1 the results were KCNQ2 inh inactive, KCNQ2 pot 11*, Kir21 conf inh inactive, HEK293 ctr inactive, CHO-K1 ctr 33*, KCNQ1 sel pot -13, KCNQ2 pot conf 36*, Kir21 spec -40 and KCNQ2 W236L pot inactive.
Screening CCN(c1cccc(C)c1)S(=O)(=O)c1ccc2c(c1)N(C(C)=O)CCS2 returned KCNQ2 inh inactive.
`NC(=Nc1ccccc1)Nc1ccccc1` gave KCNQ2 inh inactive, KCNQ2 pot 5.8*, Kir21 conf inh inactive, HEK293 ctr inactive, CHO-K1 ctr 8.7*, KCNQ1 sel pot -6, KCNQ2 pot conf 20*, Kir21 spec -23 and KCNQ2 W236L pot inactive.
COc1cc2[nH]c(C(=O)NCc3ccccc3)cc2c(OC)c1OC was read as KCNQ2 inh inactive, Kir21 conf inh inactive and HEK293 ctr inactive.
COc1ccc(CC(=O)Nc2ccccc2Oc2ccccc2)cc1 was read as KCNQ2 inh inactive, KCNQ2 pot 10*, Kir21 conf inh inactive, HEK293 ctr inactive, CHO-K1 ctr -29, KCNQ1 sel pot -6, KCNQ2 pot conf 17*, Kir21 spec -57 and KCNQ2 W236L pot inactive.
